A selection: hits, their analogues and other compounds. The true share with any hit is near 3.5%.
CHRM1 antagonist – blocks human M1 muscarinic receptor. P11229. CHO-K1 hM1, Fluo-8 calcium fluorescence, ACh EC80 antagonist. inhibition, % at 3 µM. hit rate 1.3% among 360,000. AID 588852;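 active = percent inhibition above its own plate's cutoff, namely the mean of that plate's compound wells plus 3 SD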;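 also: peak over basal fluorescence ratio during 140 s after agonist addition; 0% = ACh EC80 plus DMSO and 100% = DMSO alone without agonist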
SKN-1 inh – inhibitors of C. elegans SKN-1 | C. elegans VP596 Pgst-4::GFP/RFP ratio, acrylamide-induced, 24 h | inhibition, % at 21.8 µM | hit rate 0.49% among 360,000 | AID 624304;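 active = interference check ratio from 0.5 to 1.5 plus GFP to RFP signal ratio inhibition reaching or exceeding a fixed threshold, cut at about 30% in these data, passing the limit was not always enough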
ATG4B inhibitor – inhibitors of human ATG4B cysteine protease | hit rate 0.51% among 340,000 | ATG4B cleavage of LC3-PLA2, NBD-HPC fluorescence, 1 h | inhibition, % at 8.33 µM; in the data active = inhibition above about 40%
Target sequence (Q9Y4P1 whole entry, looked up): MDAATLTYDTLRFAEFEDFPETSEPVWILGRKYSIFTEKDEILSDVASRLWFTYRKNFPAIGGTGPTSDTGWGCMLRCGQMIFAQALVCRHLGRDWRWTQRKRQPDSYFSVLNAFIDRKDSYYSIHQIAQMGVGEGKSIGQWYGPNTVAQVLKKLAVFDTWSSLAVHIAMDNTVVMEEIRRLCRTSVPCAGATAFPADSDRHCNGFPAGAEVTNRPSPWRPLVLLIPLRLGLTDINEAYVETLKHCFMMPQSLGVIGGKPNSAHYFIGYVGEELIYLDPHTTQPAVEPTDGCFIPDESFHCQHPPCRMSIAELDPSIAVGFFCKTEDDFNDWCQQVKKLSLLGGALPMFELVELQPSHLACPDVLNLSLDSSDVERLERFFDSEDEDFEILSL
CHRM1 agonist – agonists of human M1 muscarinic receptor. P11229. CHO-K1 hM1, Fluo-8 calcium fluorescence, agonist mode; 0% DMSO, 100% acetylcholine EC100. activation, % at 3 µM. hit rate 0.33% among 360,000. AID 588814;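 active = activation above the run's mean compound activation plus 3 SD, cut at about 16% in these data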;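 also: peak over basal fluorescence ratio within a 140 s kinetic read after compound addition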
CHRM1 PAM – human CHRM1 positive allosteric modulation; CHO-K1 hM1, Fluo-8 calcium fluorescence, ACh EC20; 0% = ACh EC20, 100% = maximal ACh; activation, % at 3 µM; hit rate 0.088% among 360,000; in the data active = activation above about 19%, passing the limit was not always enough
Myeloid diff 2 – myeloid differentiation induction | ER-HoxA9 myeloid progenitors, lysozyme-GFP differentiation, flow cytometry | calls only at 10 µM | hit rate 1% among 360,000;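 active = normalized GFP-positive differentiation at or above the plate's own cutoff, the solvent-only control mean plus 3 SD; inconclusive = no clear call, values can overlap the other calls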;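 also: cells exposed to compound for four days before flow analysis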
Starred values were filed as active, the others as inactive.

Screening COc1ccc(OCCN2CCC(C(=O)NC(c3ccc(OC)cc3)c3ccccn3)CC2)cc1 (stereo not drawn) returned CHRM1 antagonist -12.1, SKN-1 inh 20.8, CHRM1 agonist -7.2, CHRM1 PAM 9.4 and Myeloid diff 2 inactive.
`Nc1c(C(=O)Nc2ccc(S(=O)(=O)N3CCCC3)cc2)sc2nc3cc4c(cc3cc12)CCC4` gave CHRM1 antagonist 1.1, SKN-1 inh 14.9, ATG4B inhibitor 6.5, CHRM1 agonist -0.4, CHRM1 PAM -0.2 and Myeloid diff 2 active.
For O=S(=O)(Nc1ccc(C(F)(F)F)cc1)c1cnc[nH]1 the results were CHRM1 antagonist -24.9, SKN-1 inh 38.4*, ATG4B inhibitor 4.0, CHRM1 agonist -4.1, CHRM1 PAM 4.2 and Myeloid diff 2 inactive.
O=C1/C(=C\c2cccs2)SC(=S)N1C1CCS(=O)(=O)C1 (stereo not drawn) was read as CHRM1 antagonist -10.3, SKN-1 inh 39.3*, ATG4B inhibitor 1.0, CHRM1 agonist -3.5, CHRM1 PAM 6.2 and Myeloid diff 2 inactive.
For CCOC(=O)N1c2ccccc2Sc2ccccc21 the results were CHRM1 antagonist -2.2, SKN-1 inh 8.2, ATG4B inhibitor -11.9, CHRM1 agonist -10.6, CHRM1 PAM -12.8 and Myeloid diff 2 inactive.
`COc1ccc(CC(=O)N(Cc2ccccc2)c2ccccc2)cc1S(=O)(=O)N1CCOCC1` gave CHRM1 antagonist 26.3*, SKN-1 inh 8.4, ATG4B inhibitor 1.1, CHRM1 agonist 1.6, CHRM1 PAM -9.3 and Myeloid diff 2 inactive.
`COc1ccc([C@H]2CC(=O)C=C(c3ccnc4ccc(Cl)cc34)C2)cc1` gave CHRM1 antagonist 24.4, SKN-1 inh 3.1, ATG4B inhibitor -7.1, CHRM1 agonist 2.4, CHRM1 PAM -10.0 and Myeloid diff 2 inactive.
CCCn1c(SCC(=O)N2c3ccccc3Sc3ccccc32)nc2c1c(=O)n(C)c(=O)n2C was read as CHRM1 antagonist 0.7, SKN-1 inh 20.4, ATG4B inhibitor -11.1, CHRM1 agonist -2.7, CHRM1 PAM 2.1 and Myeloid diff 2 inactive.
For CCn1cc(C(=O)N[C@@H](CCSC)C(=O)NCCO)c(=O)c2cc3c(cc21)OCO3 the results were CHRM1 antagonist -0.7, SKN-1 inh -7.9, ATG4B inhibitor 1.2, CHRM1 agonist -2.5, CHRM1 PAM -2.0 and Myeloid diff 2 inactive.
For CCCS(=O)(=O)NC(=O)C1(C)CCN(C(=O)c2cc(OC)c(OC)c(OC)c2)C1 (stereo not drawn) the results were CHRM1 antagonist -8.4, SKN-1 inh 1.5, CHRM1 agonist -2.2, CHRM1 PAM 6.3 and Myeloid diff 2 inactive.
Screening Cc1nc2c(OCc3ccc(C#N)cc3)cccn2c1N(C)C(=O)CCC1CCCC1 returned CHRM1 antagonist 39.6*, SKN-1 inh 19.4, CHRM1 agonist 0.5, CHRM1 PAM -31.7 and Myeloid diff 2 inactive.
Screening O=C(O)c1ccc2c(c1)[C@@H]1C=CC[C@@H]1[C@H](c1ccccn1)N2 returned CHRM1 antagonist -1.7, SKN-1 inh 43.8*, ATG4B inhibitor 11.2, CHRM1 agonist -2.8, CHRM1 PAM 4.5 and Myeloid diff 2 inactive.
Screening COc1ccc(CCNC(=O)CSc2nc3[nH]ncc3c(=O)n2-c2ccc(Br)cc2)cc1OC returned CHRM1 antagonist 2.1, SKN-1 inh 8.7, ATG4B inhibitor -11.2, CHRM1 agonist 24.8*, CHRM1 PAM -4.4 and Myeloid diff 2 inactive.
For O=C(/C=C/c1cn(CC(O)CN2CCCCCC2)c2ccccc12)c1cccs1 (stereo not drawn) the results were CHRM1 antagonist 7.0, SKN-1 inh -0.8, ATG4B inhibitor -7.4, CHRM1 agonist -6.1, CHRM1 PAM -6.6 and Myeloid diff 2 active.
`CC(C)(C)c1ccc(C(=O)N/C(=C\c2cccs2)C(=O)N2CCOCC2)cc1` gave CHRM1 antagonist -11.8, SKN-1 inh 12.7, ATG4B inhibitor 10.0, CHRM1 agonist -3.9, CHRM1 PAM 6.3 and Myeloid diff 2 inactive.
CCN(CC)S(=O)(=O)c1ccc(/C=C/C(=O)Nc2ccc(Br)cc2F)cc1 was read as CHRM1 antagonist 31.4*, SKN-1 inh -1.2, ATG4B inhibitor -7.2, CHRM1 agonist -9.3, CHRM1 PAM -19.5 and Myeloid diff 2 inactive.
Screening Cc1ccc(S(=O)(=O)N2CCN(c3ncnc4sccc34)CC2)cc1 returned CHRM1 antagonist 29.6*, SKN-1 inh 9.5, ATG4B inhibitor -11.3, CHRM1 agonist 0.9, CHRM1 PAM -9.3 and Myeloid diff 2 inactive.
CN(c1ccc(F)cc1)S(=O)(=O)c1ccc(Cl)c(C(=O)Nc2ccncc2)c1 was read as CHRM1 antagonist 34.2*, SKN-1 inh -1.7, ATG4B inhibitor -7.9, CHRM1 agonist -0.2, CHRM1 PAM -17.8 and Myeloid diff 2 inactive.
For CCn1c(=O)c(C(=O)Nc2nc3ccccc3[nH]2)c(O)c2ccccc21 the results were CHRM1 antagonist 51.0*, SKN-1 inh 14.3, ATG4B inhibitor 6.3, CHRM1 agonist 4.6, CHRM1 PAM -11.7 and Myeloid diff 2 inactive.
Screening Cc1cc(F)ccc1-c1cc(C(=O)NCc2ccc(C(F)(F)F)cc2)[nH]n1 returned CHRM1 antagonist 9.1, SKN-1 inh 4.2, CHRM1 agonist 32.4*, CHRM1 PAM 0.6 and Myeloid diff 2 inactive.
COc1cccc(OC)c1C(=O)Nc1ccc2c(c1)CCCN2S(=O)(=O)c1ccc(C)cc1 was read as CHRM1 antagonist -3.1, SKN-1 inh -3.4, ATG4B inhibitor -6.2, CHRM1 agonist -5.1, CHRM1 PAM -1.0 and Myeloid diff 2 inactive.
Screening COc1cccc(NC(=O)Nc2ccncc2)c1 returned CHRM1 antagonist -1.6, SKN-1 inh 8.8, ATG4B inhibitor -5.0, CHRM1 agonist -2.4, CHRM1 PAM 5.4 and Myeloid diff 2 inactive.
Screening C[n+]1cn(CC(O)COCc2ccccc2)c2ccccc21 (stereo not drawn) returned CHRM1 antagonist -9.3, SKN-1 inh -0.6, ATG4B inhibitor 1.4, CHRM1 agonist -12.9, CHRM1 PAM 9.2 and Myeloid diff 2 inactive.
For Cc1ccc2nc(Nc3nc(CSc4nnnn4-c4ccccc4)cc(=O)[nH]3)nc(C)c2c1 the results were CHRM1 antagonist -7.6, SKN-1 inh 35.3*, ATG4B inhibitor -6.9, CHRM1 agonist -4.6, CHRM1 PAM 6.7 and Myeloid diff 2 inactive.
`CN(Cc1nccn1C)C(=O)c1ccc(OC2CCN(CCc3ccccc3)CC2)cc1` gave CHRM1 antagonist 46.9*, SKN-1 inh 2.9, ATG4B inhibitor 22.8, CHRM1 agonist -5.7, CHRM1 PAM -19.0 and Myeloid diff 2 inactive.

Source: PubChem BioAssay
